Our source for the inhibition values is PubChem BioAssay AID1645855 (Buhrlage Lab, Dana-Farber Cancer Institute and Novartis …, 2021).

Broadly, the inhibition is the change of the read-out against control, counted positive when it falls.

Hit rate of the full screen: of about 47,000 compounds, about 3,100 (6.6%) were called active. No stated cut-off is given here; in the data, active means inhibition above about 30%; inactive means the rest. The full list was thinned out, with actives kept by preference.

Ubiquitin carboxyl-terminal hydrolase 17-like protein 5 (Homo sapiens), sequence (A8MUK1 whole entry, looked up): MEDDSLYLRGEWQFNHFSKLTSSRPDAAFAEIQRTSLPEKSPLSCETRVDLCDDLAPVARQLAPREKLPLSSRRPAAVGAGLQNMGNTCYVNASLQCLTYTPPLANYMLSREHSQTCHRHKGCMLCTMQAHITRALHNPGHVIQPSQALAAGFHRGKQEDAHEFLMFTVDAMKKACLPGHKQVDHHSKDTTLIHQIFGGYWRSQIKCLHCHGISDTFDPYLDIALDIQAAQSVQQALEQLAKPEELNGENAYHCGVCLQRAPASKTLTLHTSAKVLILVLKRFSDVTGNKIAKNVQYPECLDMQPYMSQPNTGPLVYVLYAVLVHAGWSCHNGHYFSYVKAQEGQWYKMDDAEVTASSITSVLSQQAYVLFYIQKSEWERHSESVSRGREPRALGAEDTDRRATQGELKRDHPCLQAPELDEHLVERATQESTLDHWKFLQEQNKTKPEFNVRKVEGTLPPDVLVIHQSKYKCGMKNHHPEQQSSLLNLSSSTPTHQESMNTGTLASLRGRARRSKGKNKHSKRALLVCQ

This experiment has as its target Ubiquitin carboxyl-terminal hydrolase 17-like protein 5 (Homo sapiens) (UniProt A8MUK1). Nature of the experiment: inhibitors of human USP17 deubiquitinase (AID 1645855). The conditions noted are these: purified USP17, Ub-rhodamine cleavage fluorescence, 3 h; at 50 µM; hits give high values.
As for `COc1cc([C@@H]2c3cc4c(cc3C[C@@H]3COC(=O)[C@H]32)OCO4)cc(OC)c1OC`, the inhibition is 68.6% (active).

With `c1ccc(C2NCc3ccccc3-n3cccc32)cc1` (stereo not given), the inhibition was 1.12% (inactive).

Consider `O=C1CSC(c2ccc(F)cc2)c2c(-c3ccccc3)nn(-c3ccccc3)c2N1` (stereo not given), for which the inhibition was 6.01% (inactive).

As for `CN1C[C@H]2N(c3ncccn3)CCC[C@@]2(C(=O)NCC2CC2)C1`, the inhibition is 8.79% (inactive).

Turning to `O=c1c2ccccc2nc(-c2ccccc2)n1-c1ccccn1`, the inhibition was -2.09% (inactive).
